Records with an inconclusive call do not appear. Values without a mark were called inactive. The source made the active and inactive calls. Calls follow the shape of the dose curve; as a rule, active = well fitted inhibition curve with a large enough effect; inconclusive = small, poorly fitted or top-dose-only effect; inactive = flat fitted curve, though single readings scatter.
Tested on: CP329
Assay: qHTS profiling for inhibitors of Plasmodium falciparum proliferation (AID 504749); also: nearly all actives have a fitted effect of over 60% in size;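 as to activity, negative = inhibition: 0% = DMSO vehicle and full inhibition = artemisinin control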
Conditions: P. falciparum in erythrocytes, SYBR Green DNA, 72 h; series mostly up to 28.7 µM; activity, negative = inhibition: at the top concentration
Summary of the method: (§1)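 Quantitative HTS: compounds pinned into medium, infected erythrocytes added (0.3% parasitemia, 2.5% hematocrit), 72 h culture at 37 C under 5% CO2. Saponin/Triton lysis with SYBR Green I, overnight RT, then fluorescence read.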
Potency is read from the fitted curve at half-maximal effect.

| SMILES | activity, negative = inhibition | Potency |
| --- | --- | --- |
| C[C@H](N)Cc1ccccc1 | -18.4% |  |
| C[C@]12C=CC(=O)C=C1CC[C@@H]1C2CC[C@]2(C)OC(=O)CCC12 (some centres undefined) | -1.79% |  |
| OCC(O)[C@H]1O[C@@H]2O[C@H](C(Cl)(Cl)Cl)O[C@@H]2[C@H]1O (some centres undefined) | 0.705% |  |
| CC1(C)[C@@H](C=C(Cl)Cl)[C@@H]1C(=O)OCc1c(F)c(F)cc(F)c1F | 2.9% |  |
| CC1(C)S[C@@H]2[C@H](N)C(=O)N2C1C(=O)O (some centres undefined) | -3.14% [at 12.8 µM] |  |
| C=C1Nc2ccccc2C(=O)N1c1ccccc1C | -14.5% |  |
| CC1OC(O[C@H]2C[C@@H](O)[C@]3(CO)[C@@H]4C(CC[C@]3(O)C2)[C@@]2(O)CC[C@H](C3=CC(=O)OC3)[C@@]2(C)C[C@H]4O)C(O)C(O)C1O (some centres undefined) | -0.223% |  |
| O=[N+]([O-])OC1CO[C@H]2C(O[N+](=O)[O-])COC12 (some centres undefined) | 0.834% |  |
| CCOC(=O)/C=C(C)/C=C/CC(C)CCCC(C)C (centres undefined) | -5.35% |  |
| [S]=[Sb][S][Sb]=[S] | 0.26% |  |
| CN1C2CCC1C(C(=O)O)C(OC(=O)c1ccccc1)C2 (centres undefined) | 2.63% |  |
| C[C@@H]1CC[C@H]2[C@@H](C)C(=O)O[C@@H]3OC4(C)CC[C@@H]1C32OO4 (some centres undefined) |  | 0.0151 µM (active) |
| Cc1ccc2c(c1)[C@@H]1CN(C)CC[C@H]1N2 | 0.82% |  |
| Nc1nc(O)c(-c2ccccc2)o1 | 0.394% |  |
| C=CC[N+]1(C)CCC23c4c5ccc(O)c4O[C@H]2C(=O)CC[C@@]3(O)C1C5 (some centres undefined) | -4.48% |  |
| OC[C@@H](O)[C@H]1O[C@@H]2OC(C(Cl)(Cl)Cl)O[C@H]2[C@H]1O (some centres undefined) | 1.62% |  |
| CCCCCCC(=O)O[C@H]1CC[C@H]2[C@@H]3CCC4CC(=O)C=C(C)[C@]4(C)[C@H]3CC[C@]12C (some centres undefined) | 1.12% |  |
| Cc1cc(C)cc(C(=O)OC2CC3CCC(C2)N3C)c1 (centres undefined) | -1.58% |  |
| CCCN1CCCC2Cc3nc(N)ncc3CC21 (centres undefined) | 0.463% |  |
| COc1ccc2c3c1O[C@H]1[C@@H](O)C=C[C@H]4C(C2)NCCC341 (some centres undefined) | 2.08% |  |
| CCCCCC(O)C1C(=O)OC(C)C(O)\C=C/C=C\C=C/C=C\C=C(\C)C(O)C(O)C(O)CC(O)CC(O)CC(O)CC(O)CC1O (centres undefined) | -1.91% |  |
| CCCCCc1cc(O)c2c(c1)OC(C)(C)C1CC=C(C)CC21 (centres undefined) |  | 9.53 µM (active) |

Tested on: CP335
Assay: as above
Conditions: P. falciparum in erythrocytes, SYBR Green DNA, 72 h; series mostly up to 28.7 µM; activity, negative = inhibition: at the top concentration
Summary of the method: as §1

| SMILES | activity, negative = inhibition | Potency |
| --- | --- | --- |
| C[C@H](N)Cc1ccccc1 | -0.253% |  |
| C[C@]12C=CC(=O)C=C1CC[C@@H]1C2CC[C@]2(C)OC(=O)CCC12 (some centres undefined) | 0.489% |  |
| OCC(O)[C@H]1O[C@@H]2O[C@H](C(Cl)(Cl)Cl)O[C@@H]2[C@H]1O (some centres undefined) | 0.67% |  |
| CC1(C)[C@@H](C=C(Cl)Cl)[C@@H]1C(=O)OCc1c(F)c(F)cc(F)c1F | 5.53% |  |
| CC1(C)S[C@@H]2[C@H](N)C(=O)N2C1C(=O)O (some centres undefined) | -2.22% [at 12.8 µM] |  |
| C=C1Nc2ccccc2C(=O)N1c1ccccc1C | 1.25% |  |
| CC1OC(O[C@H]2C[C@@H](O)[C@]3(CO)[C@@H]4C(CC[C@]3(O)C2)[C@@]2(O)CC[C@H](C3=CC(=O)OC3)[C@@]2(C)C[C@H]4O)C(O)C(O)C1O (some centres undefined) | 8.75% |  |
| O=[N+]([O-])OC1CO[C@H]2C(O[N+](=O)[O-])COC12 (some centres undefined) | 3.42% |  |
| CCOC(=O)/C=C(C)/C=C/CC(C)CCCC(C)C (centres undefined) | 4.01% |  |
| [S]=[Sb][S][Sb]=[S] | 2.47% |  |
| CN1C2CCC1C(C(=O)O)C(OC(=O)c1ccccc1)C2 (centres undefined) | 1.32% |  |
| C[C@@H]1CC[C@H]2[C@@H](C)C(=O)O[C@@H]3OC4(C)CC[C@@H]1C32OO4 (some centres undefined) |  | 0.0067 µM (active) |
| Cc1ccc2c(c1)[C@@H]1CN(C)CC[C@H]1N2 | 4.51% |  |
| Nc1nc(O)c(-c2ccccc2)o1 | 6.55% |  |
| C=CC[N+]1(C)CCC23c4c5ccc(O)c4O[C@H]2C(=O)CC[C@@]3(O)C1C5 (some centres undefined) | 1.26% |  |
| OC[C@@H](O)[C@H]1O[C@@H]2OC(C(Cl)(Cl)Cl)O[C@H]2[C@H]1O (some centres undefined) | 0.23% |  |
| CCCCCCC(=O)O[C@H]1CC[C@H]2[C@@H]3CCC4CC(=O)C=C(C)[C@]4(C)[C@H]3CC[C@]12C (some centres undefined) |  | 8.49 µM (active) |
| Cc1cc(C)cc(C(=O)OC2CC3CCC(C2)N3C)c1 (centres undefined) | -17.3% |  |
| CCCN1CCCC2Cc3nc(N)ncc3CC21 (centres undefined) | -0.872% |  |
| COc1ccc2c3c1O[C@H]1[C@@H](O)C=C[C@H]4C(C2)NCCC341 (some centres undefined) | 0.453% |  |
| CCCCCC(O)C1C(=O)OC(C)C(O)\C=C/C=C\C=C/C=C\C=C(\C)C(O)C(O)C(O)CC(O)CC(O)CC(O)CC(O)CC1O (centres undefined) | 5% |  |
| CCCCCc1cc(O)c2c(c1)OC(C)(C)C1CC=C(C)CC21 (centres undefined) |  | 3.38 µM (active) |

Source: PubChem BioAssay (NCATS)
